# NPC1 prom act: qHTS Assay for NPC1 Promoter Activators. Huh7 NPC1 promoter luciferase reporter, 24 h. Potency, µM (top dose mostly 9.22 µM), actives largely listed as activators. hit rate 2.4% among 320,000. AID 485313, 2010; further: nearly all actives have a fitted effect of over 60% in size
#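 Stable NPC1-promoter luciferase Huh7 line; cpd (DMSO) 24 h, 37 °C, 5% CO2; Amplite luciferase reagent 10 min RT; luminescence readout. qHTS format.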
# uPA surface inh: qHTS for Inhibitors of Cell Surface uPA Generation; hit rate 0.31% among 330,000; cell surface uPA generation assay, qHTS; Potency, µM (top dose mostly 38.3 µM), most hits filed as inhibitors; AID 540303, 2011; active means well fitted inhibition curve with a large enough effect; inconclusive means small, poorly fitted or top-dose-only effect; inactive means no such curve, though single readings can be large or run the other way; tested in mouse RAW 264.7 cells; further: nearly all actives have a fitted effect of over 55% in size
# ELG1 genotoxic: qHTS screen for small molecules that induce genotoxicity in human embryonic kidney (HEK293T) cells expressing luciferase-tagged ELG1 | hit rate 1.3% among 330,000 | AID 504466, 2011 | HEK293T ELG1-luciferase reporter, luminescence, 16 h | Potency, µM (titrated, usually from 46 µM), usual class: activators; further: nearly all actives have a fitted effect of over 60% in size
#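 Step 1: seed 2,000 HEK293T ELG1-luciferase cells per well. Step 2: add compound or DMSO, incubate 16 hr at 37 °C. Step 3: ONE-Glo, 30 min at room temperature, read luminescence.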
# SMN2 splice up: qHTS Assay for Enhancers of SMN2 Splice Variant Expression; hit rate 2.8% among 210,000; Potency, µM (highest dose often 46.1 µM), hits mostly activators; AID 1458, 2008; HEK293 SMN2-luciferase splicing reporter, luminescence, 30-36 h; further: nearly all actives have a fitted effect of over 55% in size
#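 HEK293 cells carry an SMN2 minigene-luciferase reporter in which exon 7 inclusion puts luciferase in frame. Cells were seeded at 2000 cells/well, attached for 10-12 hours, then exposed to compounds for 30-36 hours at 37C before ONE-Glo luminescence.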
# Rab9 prom act: qHTS Assay for Rab9 Promoter Activators; Huh7 Rab9 promoter-luciferase reporter, luminescence, 24 h; hit rate 2.8% among 320,000; Potency, µM (series often up to 9.22 µM), most hits filed as activators; AID 485297, 2010; further: nearly all actives have a fitted effect of over 60% in size
#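 Huh7 cells stably carrying a Rab9 promoter-luciferase reporter, 1500 cells per well in OP-MEM I with 10% FBS, treated with compound 24 hours at 37C. Luciferase activity read by luminescence after 10 minutes with Amplite reagent.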
# FLuc counter: qHTS profiling assay for firefly luciferase inhibitor/activator using purifed enzyme and Km concentrations of substrates (counterscreen for miR-21 project); Luciferin 4-monooxygenase (Photinus pyralis), P08659; purified FLuc, Km substrates, luminescence inhibition; Potency, µM (series often up to 57.5 µM), usual class: inhibitors; hit rate 6.9% among 360,000; AID 588342, 2011; further: nearly all actives have a fitted effect of over 55% in size
# Target sequence (P08659 whole entry, looked up): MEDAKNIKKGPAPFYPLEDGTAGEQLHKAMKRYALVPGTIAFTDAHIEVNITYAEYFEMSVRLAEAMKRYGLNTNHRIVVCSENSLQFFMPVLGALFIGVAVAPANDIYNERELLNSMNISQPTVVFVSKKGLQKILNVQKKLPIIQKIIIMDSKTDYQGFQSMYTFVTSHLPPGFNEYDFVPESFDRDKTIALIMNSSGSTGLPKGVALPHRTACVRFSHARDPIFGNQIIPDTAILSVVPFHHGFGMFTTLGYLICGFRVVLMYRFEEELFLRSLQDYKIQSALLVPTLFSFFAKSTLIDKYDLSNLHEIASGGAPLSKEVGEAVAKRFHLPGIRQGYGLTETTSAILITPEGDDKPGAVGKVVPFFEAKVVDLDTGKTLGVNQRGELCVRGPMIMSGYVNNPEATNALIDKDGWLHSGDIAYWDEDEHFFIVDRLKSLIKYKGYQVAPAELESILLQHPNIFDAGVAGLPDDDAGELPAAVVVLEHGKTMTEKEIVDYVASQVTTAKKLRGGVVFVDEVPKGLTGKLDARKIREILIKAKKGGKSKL
#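 Purified P. pyralis luciferase (10nM final) with 10uM D-luciferin and 10uM ATP (Km levels) in 50mM Tris acetate pH 7.5, 10mM Mg acetate, 0.01% Tween-20, 0.05% BSA; qHTS 6-point titration, ~60 µM downward; luminescence read.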
# A number is an active result; . = inactive; ? = inconclusive; / = not tested or not shown; [ ] = another dose, or the depositor's remark. Rows were chosen to be rich in hits. Some 7.3% of all compounds tested hit in one or more screens of this group. Unless noted, the call rests on the fitted dose curve; in most records, active means well fitted curve in the direction sought with a large enough effect; inconclusive means small, poorly fitted or top-dose-only effect, or another doubt; inactive means no such curve, though single readings can be large; an effect the other way counts as inactive or inconclusive.
SMILES,NPC1 prom act,uPA surface inh,ELG1 genotoxic,SMN2 splice up,Rab9 prom act,FLuc counter
CC(C)COC(=S)Nc1ccccc1,.,.,?,.,.,17µM
COC(=O)Cc1nc(Nc2ccccc2)sc1C,.,.,.,/,.,.
Cc1ccn2c(=O)nc(SCC(=O)NCc3ccccc3)nc2c1,.,.,.,/,.,.
Cc1ccc(C)c(N2CCN(S(=O)(=O)c3ccc(C(=O)N(C)C)s3)CC2)c1,/,/,/,/,/,.
O=C(N/N=C/c1c[nH]c2ccccc12)c1ccc2c(c1)OCCO2,?,.,?,/,?,0.953µM
O=C(NCCS(=O)(=O)N1CCN(c2ccccc2)CC1)C(c1ccccc1)c1ccccc1,/,/,/,/,/,.
CSc1ccc(N=Nc2c(C)[nH]n(C)c2=O)cc1,.,.,?,/,.,19µM
COC(=O)c1c(N)n(-c2ccc(OC)c(Cl)c2)c2nc3ccccc3nc12,/,/,/,.,/,.
COCC1=C2c3ccccc3[C@H](C[N+](=O)[O-])C(C(=O)OC)(C(=O)OC)C[C@@H]2n2c(=O)n(-c3ccccc3)c(=O)n2C1,/,/,/,.,/,/
Cn1c(=O)c(C=Nc2ccccc2)c(O)c2ccccc21,.,/,.,/,.,4.26µM
CCOc1ccccc1NC(=O)CN1C(=O)C2(SCC(=O)N2c2cccc(F)c2)c2ccccc21 (configuration not stated),/,/,/,/,/,.
Cc1ccccc1OCc1nc(-c2ccc(NC(=O)c3ccco3)cc2)no1,?,.,?,7.1µM,?,11µM
O=C(/C=C/c1ccccc1)NC(=O)c1ccccc1O,?,.,?,/,?,1.7µM
Cc1c(C(=O)O/N=C(\N)c2ccccn2)cccc1[N+](=O)[O-],3.2µM,.,2.1µM,/,0.79µM,0.3µM
NC(=O)c1sc2nc3c(cc2c1N)CCC3,?,.,.,?,?,?
O=C(CSc1nnc(CNC(=O)c2ccccc2)o1)NCc1ccco1,.,.,.,/,.,.
CCc1ccc(OCc2ccc(C(=O)OC)o2)cc1,?,.,?,/,?,17µM
CCN1C(=O)c2cccc3c(NC(=O)c4ccc(S(=O)(=O)N(C)C)cc4)ccc1c23,.,.,.,13µM,.,.
Cc1cccc(OCC(=O)Nc2ccc(NC(=O)c3ccccc3)cc2)c1,.,.,.,/,.,.
COc1cccc(NC(=O)CSc2nc(C)c(Cc3ccccc3)c(=O)[nH]2)c1,/,/,/,.,/,?
CCOc1ccc(NC(=O)CSc2nc3c([nH]c4ccccc43)c(=O)n2-c2cc(C)cc(C)c2)cc1,/,/,/,/,/,.
Cc1ccc(C(=O)N[C@H](C(=O)Nc2cc(Cl)cc(Cl)c2)C(C)C)cc1,.,.,.,.,.,.
CCCn1c(CNc2ccc(Br)cc2)nc2ccccc21,.,.,.,.,.,17µM
COc1cccc(-n2c(SCC(=O)Nc3cccc(Cl)c3)nc3c(oc4ccccc43)c2=O)c1,/,/,/,.,/,.
Cc1cc(-c2ccccc2)nc(-c2ccccc2)c1C,.,.,20.6µM,/,?,0.169µM
SMILES,NPC1 prom act,uPA surface inh,ELG1 genotoxic,SMN2 splice up,Rab9 prom act,FLuc counter
CC(=O)N1CCC(=NNc2nc3ccccc3[nH]2)CC1,.,.,.,?,.,?
COc1ccc2cc(-c3cc(C(=O)OCC(=O)NC4CCS(=O)(=O)C4)c4ccccc4n3)ccc2c1 (configuration not stated),0.631µM,.,?,1.12µM,0.501µM,0.477µM
CN(C)/C=N/C(=S)Nc1ccc(Cl)cc1,.,.,?,11.2µM,?,13.5µM
CCOc1ccc(CCNC(=O)c2cnc3c(-c4ccc(F)cc4)c(C)nn3c2C)cc1,/,/,/,/,/,.
Clc1ccccc1-c1ncc(-c2ccccc2)o1,2.51µM,?,4.61µM,/,2.82µM,1.35µM
CC1=NN(c2ccccc2)C(=O)/C1=C/c1cc2cc(C)ccc2nc1N1CCCCC1,?,/,.,?,?,?
COc1ccccc1C(=O)NNC(=O)c1cccc(Cl)c1,.,.,.,/,.,.
O=c1cc(-c2cc3ccccc3oc2=O)c2ccc(O)cc2o1,/,/,/,.,/,/
Cc1ccc(-c2nn(-c3ccccc3)cc2C(=O)N2CCN(c3ccccn3)CC2)cc1,.,.,.,.,.,15.1µM
Cc1ccc2nc(SCC3CCCCO3)[nH]c2c1 (configuration not stated),0.4µM,.,?,/,0.11µM,1.2µM
O=C(Nc1ccc([N+](=O)[O-])cc1)Nc1ccc2c(c1)OCCO2,1µM,.,.,6.31µM,0.794µM,2.13µM
CCOC(=O)/C(Sc1nc(-c2ccccc2)cc(-c2ccccc2)c1C#N)=C(\C)O,.,.,.,/,.,.
Cn1nnnc1Sc1ncnc2scc(-c3cccc(C(F)(F)F)c3)c12,/,8.9µM,.,/,/,/
N#Cc1c(N2C(=O)c3ccc(C(=O)O)cc3C2=O)sc2c1CCCC2,.,.,.,/,.,?
CCNc1nc(NCC)nc(N/N=C/c2ccc(O)c(O)c2)n1,.,?,?,?,?,21µM
CCOc1ccc2nc(N3CCCC(C(=O)NCc4ccc(OC)cc4)C3)sc2c1 (configuration not stated),/,/,/,13µM,/,2.4µM
O=C(OCc1nc2ccc(Cl)cc2n1CCO)c1ccccc1,.,.,.,.,.,.
O=C(NCc1cccnc1)/C(=C\c1ccc(-c2ccc(Cl)c(Cl)c2)o1)S(=O)(=O)c1ccccc1,.,10µM,.,.,.,.
